These results are taken from PubChem BioAssay.

One experiment deals with Albumin (Bos taurus) (UniProt P02769). Kind of experiment: compounds binding labelled BSA control protein – biochemical, small-molecule microarray, Alexa647 label, 635/667 nm fluorescence, artefact control for SMM control protein annotation, profiling panel (AID 1118).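 Further: score merges 667 nm emission intensity and signal-to-noise per printed compound spot.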 The following applies: BSA-A647 binding, fluorescence 635 nm, higher = more signal.
Albumin (Bos taurus), sequence (P02769 whole entry, looked up): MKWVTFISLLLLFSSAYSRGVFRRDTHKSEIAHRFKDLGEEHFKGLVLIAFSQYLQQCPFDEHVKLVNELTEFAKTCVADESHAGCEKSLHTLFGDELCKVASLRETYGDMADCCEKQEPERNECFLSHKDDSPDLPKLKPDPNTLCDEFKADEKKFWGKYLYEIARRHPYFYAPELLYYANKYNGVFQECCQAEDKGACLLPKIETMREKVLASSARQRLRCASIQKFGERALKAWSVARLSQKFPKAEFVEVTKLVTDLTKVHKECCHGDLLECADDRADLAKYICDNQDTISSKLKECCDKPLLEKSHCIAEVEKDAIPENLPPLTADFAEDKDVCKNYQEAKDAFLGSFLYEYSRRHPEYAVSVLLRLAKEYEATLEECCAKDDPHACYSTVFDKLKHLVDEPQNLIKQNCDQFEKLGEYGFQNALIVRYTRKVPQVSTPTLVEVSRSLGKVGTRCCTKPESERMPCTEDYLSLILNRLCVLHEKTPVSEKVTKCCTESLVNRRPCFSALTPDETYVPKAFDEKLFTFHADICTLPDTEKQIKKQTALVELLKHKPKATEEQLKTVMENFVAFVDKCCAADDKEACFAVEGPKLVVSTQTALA
The nature of experiment [1]: probe aXIP binding to arrayed compounds – biochemical, NeuroSMM set, 635/667 nm fluorescence, primary screen (AID 1119).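 Further: probe is the protein aXip251-270 applied at 1 µg/mL to compound-printed slides; binding of probe to printed compounds measured as 667 nm fluorescence plus signal to noise.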 The following applies: small-molecule microarray, higher = more signal, called active from +8 up or from −8 down.
Experiment [2] in a line: probe aNOTCH3 binding on compound microarray – biochemical, small-molecule microarray, 635/667 nm fluorescence, primary screen (AID 1120).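 Further: probe is a biotin-tagged antibody raised against NOTCH3 rather than NOTCH3 protein; score merges spot fluorescence near 667 nm with spot signal to noise.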 To be noted: higher = more signal.
Experiment [3] is described as follows: probe aNOTCH2 binding on compound microarray – biochemical, small-molecule microarray, 635/667 nm fluorescence, primary screen (AID 1121).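 Further: score merges feature fluorescence read at 667 nm with its signal to noise.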 The following applies: higher = more signal.
Experiment [4] concerns the target Carbonic anhydrase 2 (Homo sapiens) (UniProt P00918). Kind of experiment: compounds binding carbonic anhydrase 2 – biochemical, small-molecule microarray, Alexa647-labelled CAII, profiling panel (AID 1122). The following applies: CAII-A647 binding fluorescence, higher = more signal.
A short description of experiment [5]: COS7 lysate on small-molecule microarray, probe aHis, 635 nm (AID 1123).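 Further: z-score combines 667nm fluorescence intensity with signal-to-noise per printed compound spot.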 To be noted: COS7 cell lysate, fluorescence, higher = more signal.
A short description of experiment [6]: probe aLAP1 signal on lysate-treated microarray – cell lysate, small-molecule microarray, COS7 lysate, primary screen (AID 1124).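 Further: lysate comes from COS7 cells expressing LAP1 and is applied at 0.3 µg/mL; score merges spot fluorescence near 667 nm with signal-to-noise over triplicate slides.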 To be noted: probe aLAP1, fluorescence, higher = more signal.
For a further experiment, the system named is Sam68 (KHDRBS1). Kind of experiment: compounds binding KHDRBS1 protein – biochemical, small-molecule microarray, 635 nm fluorescence, primary screen (AID 1125).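 Further: score merges 667 nm channel intensity with signal to noise over triplicate slides.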 The following applies: higher = more signal.
The subject of experiment [7] is Chordin-like protein 2 (CHRDL2). The experiment can be described thus: compounds binding chordin-like 2 – biochemical, small-molecule microarray, 635 nm fluorescence, primary screen (AID 1126).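 Further: printed compound slides probed with Chrdl2 protein at 4 µg/mL for 1 h at 4 C; score merges 667 nm emission intensity with signal to noise over three replicate slides.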 To be noted: fluorescence 635 nm, higher = more signal.
Experiment [8] has as its target Concanavalin-A (Canavalia ensiformis) (UniProt P02866). The experiment can be described thus: compounds binding concanavalin A lectin – biochemical, small-molecule microarray, Alexa647 label, 635 nm, artefact control for SMM control protein annotation, primary screen (AID 1127).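 Further: z combines 667 nm emission intensity with signal-to-noise across three replicate slides.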 To be noted: ConA-A647 binding fluorescence, higher = more signal.
Experiment [9] can be described thus: compounds binding Alexa647 anti-His antibody – biochemical, small-molecule microarray, 635 nm fluorescence, artefact control for SMM control protein annotation, primary screen (AID 1128).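 Further: score merges feature fluorescence with signal-to-noise for each printed compound spot.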 To be noted: higher = more signal.
Experiment [10] has as its system Human papillomavirus type 1a E7 protein (residues 1-88). Kind of experiment: HPV1a E7 small-molecule binders, primary screen, biochemical, small-molecule microarray, residues 1-88, 635 nm (AID 1129). To be noted: small-molecule microarray binding, fluorescence 635 nm; higher = more signal.
Experiment [11] has as its target Focal adhesion kinase 1 (Homo sapiens) (UniProt Q05397). The experiment can be described thus: PTK2 protein binding on printed compound slides – biochemical, small-molecule microarray, 635/667 nm fluorescence, BSA, DTT, primary screen (AID 1130).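 Further: composite of spot emission at 667 nm and signal to noise over triplicate slides.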 To be noted: 635 nm fluorescence, higher = more signal.
Experiment [12] has as its system Fibrinogen (Alexa647-labelled). Kind of experiment: Alexa647-fibrinogen binding to printed small molecules – biochemical, small-molecule microarray, 635/667 nm fluorescence, artefact control for SMM control-protein annotation, profiling panel (AID 1131).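 Further: z-score merges 667 nm fluorescence with per-spot signal-to-noise over triplicate slides.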 To be noted: fibrinogen-A647 binding fluorescence, higher = more signal.
In experiment [13] the target is Follistatin (Homo sapiens) (UniProt P19883). The experiment can be described thus: FST protein binding to printed compounds – biochemical, small-molecule microarray, 635/667 nm fluorescence, primary screen (AID 1132). The following applies: 635 nm fluorescence, higher = more signal.
Follistatin (Homo sapiens), sequence (P19883 whole entry, looked up): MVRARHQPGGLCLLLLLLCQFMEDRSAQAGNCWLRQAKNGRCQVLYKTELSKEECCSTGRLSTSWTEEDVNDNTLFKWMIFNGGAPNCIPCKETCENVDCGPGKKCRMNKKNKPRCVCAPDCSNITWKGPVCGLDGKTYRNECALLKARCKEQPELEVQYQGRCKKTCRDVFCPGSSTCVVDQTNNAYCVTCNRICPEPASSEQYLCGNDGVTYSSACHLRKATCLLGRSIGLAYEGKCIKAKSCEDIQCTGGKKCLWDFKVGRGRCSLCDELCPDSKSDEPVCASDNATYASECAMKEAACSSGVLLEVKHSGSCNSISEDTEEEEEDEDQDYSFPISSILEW
In experiment [14] the target is Fibroblast growth factor 2 (Homo sapiens) (UniProt P09038). The experiment can be described thus: basic fibroblast growth factor binding to printed compounds – biochemical, small-molecule microarray, 635/667 nm fluorescence, primary screen (AID 1133). To be noted: FGF2, fluorescence 635/667, higher = more signal.
Fibroblast growth factor 2 (Homo sapiens), sequence (P09038 whole entry, looked up): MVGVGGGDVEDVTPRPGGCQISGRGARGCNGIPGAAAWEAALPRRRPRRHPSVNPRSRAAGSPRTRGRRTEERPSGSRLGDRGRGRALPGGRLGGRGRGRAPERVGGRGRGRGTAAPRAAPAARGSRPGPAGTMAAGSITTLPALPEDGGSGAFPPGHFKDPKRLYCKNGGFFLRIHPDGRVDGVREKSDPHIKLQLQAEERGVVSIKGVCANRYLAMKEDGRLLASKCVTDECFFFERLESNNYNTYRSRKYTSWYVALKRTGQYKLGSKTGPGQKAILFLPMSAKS
The nature of experiment [15]: JC-1 mitochondrial potential readout, lung cancer cells – cell-based, A549, JC-1 fluorescence, basal, 24 h, 100 nL, profiling panel (AID 1138).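 Further: A549 lung adenocarcinoma cells under basal conditions with no added stimulus; test concentration not given here.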 The following applies: higher = more signal.
In a further experiment the test system is Lefty1. The experiment can be described thus: Lefty1 protein binding to printed compounds – biochemical, small-molecule microarray, 635/667 nm fluorescence, primary screen (AID 1139). To be noted: fluorescence 635/667, higher = more signal.
Experiment [16] has as its system wheat germ agglutinin (Triticum aestivum), Alexa647-labelled. The experiment can be described thus: Alexa647-WGA lectin binding to printed small molecules – biochemical, small-molecule microarray, 635/667 nm fluorescence, artefact control for SMM control-protein annotation, profiling panel (AID 1140).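 Further: score merges 667 nm feature emission with signal to noise over triplicate slides.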 The following applies: WGA-A647 binding, 635 nm fluorescence, higher = more signal.

For experiment [17], the target named is Luciferin 4-monooxygenase (Photinus pyralis) (UniProt P08659). The experiment can be described thus: inhibition of purified Photinus pyralis luciferase – biochemical, luminescence, purified enzyme, 2006 set, primary screen (AID 1141).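 Further: cell-free assay with purified firefly luciferase at 100 ng per well in PBS; test concentration not given here.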 The following applies: purified firefly luciferase, SteadyGlo luminescence, 30 min; higher = more signal, called active from +8 up or from −8 down.
Luciferin 4-monooxygenase (Photinus pyralis), sequence (P08659 whole entry, looked up): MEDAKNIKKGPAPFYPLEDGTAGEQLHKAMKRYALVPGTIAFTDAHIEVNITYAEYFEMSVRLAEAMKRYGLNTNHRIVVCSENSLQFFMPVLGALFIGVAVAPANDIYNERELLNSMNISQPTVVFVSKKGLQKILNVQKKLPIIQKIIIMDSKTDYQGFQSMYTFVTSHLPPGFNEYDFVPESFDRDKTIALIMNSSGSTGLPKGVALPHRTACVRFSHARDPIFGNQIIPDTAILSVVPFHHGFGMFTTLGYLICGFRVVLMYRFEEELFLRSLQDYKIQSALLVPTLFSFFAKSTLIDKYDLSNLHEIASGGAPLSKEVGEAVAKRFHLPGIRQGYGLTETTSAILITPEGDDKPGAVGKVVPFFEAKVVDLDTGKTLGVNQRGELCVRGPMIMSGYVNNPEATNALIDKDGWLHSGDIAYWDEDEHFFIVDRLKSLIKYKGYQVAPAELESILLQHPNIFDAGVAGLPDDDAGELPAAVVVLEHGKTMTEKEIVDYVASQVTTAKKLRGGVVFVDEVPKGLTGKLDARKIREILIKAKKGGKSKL

Calls of active or inactive are those of the source.

Focal adhesion kinase 1 (Homo sapiens), sequence (Q05397 whole entry, looked up): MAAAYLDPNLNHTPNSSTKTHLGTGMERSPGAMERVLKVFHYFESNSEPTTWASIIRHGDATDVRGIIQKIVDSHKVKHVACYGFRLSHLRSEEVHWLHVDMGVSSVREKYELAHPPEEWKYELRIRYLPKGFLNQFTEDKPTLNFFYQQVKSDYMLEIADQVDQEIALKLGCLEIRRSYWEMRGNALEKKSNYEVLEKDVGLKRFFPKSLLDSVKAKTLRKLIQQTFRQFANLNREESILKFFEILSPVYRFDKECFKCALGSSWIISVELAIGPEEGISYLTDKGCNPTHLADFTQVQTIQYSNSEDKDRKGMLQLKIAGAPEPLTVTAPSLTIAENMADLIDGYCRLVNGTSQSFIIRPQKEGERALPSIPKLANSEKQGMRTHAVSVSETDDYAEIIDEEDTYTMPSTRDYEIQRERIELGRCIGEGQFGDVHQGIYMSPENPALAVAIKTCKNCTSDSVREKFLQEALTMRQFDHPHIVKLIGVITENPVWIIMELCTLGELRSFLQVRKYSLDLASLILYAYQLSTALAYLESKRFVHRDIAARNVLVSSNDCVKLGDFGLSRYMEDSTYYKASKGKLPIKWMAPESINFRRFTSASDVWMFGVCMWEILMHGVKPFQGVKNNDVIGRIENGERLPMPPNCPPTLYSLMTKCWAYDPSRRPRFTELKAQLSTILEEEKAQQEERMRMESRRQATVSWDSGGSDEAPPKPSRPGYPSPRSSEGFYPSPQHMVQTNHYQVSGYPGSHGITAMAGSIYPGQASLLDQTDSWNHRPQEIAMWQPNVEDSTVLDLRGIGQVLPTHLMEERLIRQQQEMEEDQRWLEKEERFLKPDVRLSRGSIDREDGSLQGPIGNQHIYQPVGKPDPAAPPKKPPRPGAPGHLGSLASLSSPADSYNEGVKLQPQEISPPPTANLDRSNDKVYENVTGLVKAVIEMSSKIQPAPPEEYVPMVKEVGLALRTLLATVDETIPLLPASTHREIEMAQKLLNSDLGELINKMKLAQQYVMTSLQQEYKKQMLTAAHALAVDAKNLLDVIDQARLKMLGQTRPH
Concanavalin-A (Canavalia ensiformis), sequence (P02866 whole entry, looked up): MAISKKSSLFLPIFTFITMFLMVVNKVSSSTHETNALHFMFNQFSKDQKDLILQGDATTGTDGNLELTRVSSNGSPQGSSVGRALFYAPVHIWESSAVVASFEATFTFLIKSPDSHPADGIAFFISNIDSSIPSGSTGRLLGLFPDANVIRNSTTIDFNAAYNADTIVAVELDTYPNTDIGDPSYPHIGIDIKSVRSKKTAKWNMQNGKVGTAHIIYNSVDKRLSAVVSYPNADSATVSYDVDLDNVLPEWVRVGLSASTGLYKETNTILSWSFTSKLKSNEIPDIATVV

Regarding `COCCOC(=O)N1C(=O)[C@@]2(c3cc(C#CCNC(N)=O)ccc31)[C@H](C(=O)Nc1nc3ccccc3s1)[C@H]1C(=O)O[C@H](c3ccccc3)[C@H](c3ccccc3)N1[C@@H]2c1ccc(OCCO)cc1`, the composite z-score with Albumin (Bos taurus) was -0.28; in experiment [2] it was 0.0952; in [3], 0.0949; in [4], 0.382; in experiment [5], 0.481; in experiment [6] it was 0.422. For the same compound, the composite z-score is 1.1 with Sam68 (KHDRBS1); 1.34 in [7]; 0.994 in experiment [8]; -0.187 in experiment [9]; 0.669 in experiment [10]; 0.346 in experiment [11]. Moreover, the composite z-score in experiment [12] worked out at 0.901; in experiment [13], 1.36; in experiment [14], 1.08; with Lefty1 it was 0.9; in experiment [16], 0.677. Further, the composite Z-score in experiment [1] is -0.335 (inactive). In addition, the results for the z-score in experiment [15] and in experiment [17] were -2.31 and -2.41 (inactive), respectively.
With `CCC(CC)C(O)C1C=CC2C(=O)NC(=O)C2N1Nc1ccccn1` (stereo not given), the composite z-score in the experiment with Albumin (Bos taurus) is 0.958; in [2], -0.0219; in [3], -0.0438; in experiment [4] it was 0.763; in [5], 0.864; in experiment [6] it was -0.019. Besides, the composite z-score was 0.0905 in the experiment with Sam68 (KHDRBS1); 0.416 in [7]; 0.228 in [8]; 0.823 in [9]; -0.0365 in [10]; 0.268 in experiment [11]. In addition, the composite z-score in [12] is -0.206; in [13] it was 0.872; in experiment [14] it was 0.0277; in the experiment on Lefty1 it was -0.0021; in experiment [16], 0.0789. In [1], the composite Z-score was -0.248 (inactive). Moreover, the results for the z-score in [15] and in experiment [17] were 0.693 and -0.0791 (inactive), respectively.
As to `Cc1ccc(S[C@]2(C(=O)NC3CC3)CC(=O)N(Cc3ccccc3)[C@@H]2c2ccc(CO)cc2I)cc1`, the composite z-score was 0.596 with Albumin (Bos taurus); -0.209 in experiment [2]; 0.0012 in experiment [3]; 0.742 in [4]; 2.25 in experiment [5]; 0.337 in experiment [6]. Moreover, the composite z-score was 0.0282 in the experiment with Sam68 (KHDRBS1); -0.682 in [7]; -0.391 in experiment [8]; -0.744 in experiment [9]; -0.0095 in experiment [10]; -0.557 in [11]. The composite z-score in experiment [12] was -0.394; in [13] it was -0.868; in [14], -0.131; with Lefty1 it was -1.86; in [16] it was -0.567. Moreover, the composite Z-score in [1] was -0.35 (inactive). Further, the z-score is 2.49 in experiment [15] and -1.42 (inactive) in experiment [17].
Consider `C=CCN1C(=O)[C@@]2(Cc3ccccc31)N=C(c1ccc(OCCCO)cc1)O[C@H]2c1ccccc1`, for which the composite z-score is -0.519 in the experiment with Albumin (Bos taurus); 0.307 in experiment [2]; 0.125 in experiment [3]; 0.401 in [4]; 2.8 in experiment [5]; 0.843 in [6]. For the same compound, the composite z-score in the experiment with Sam68 (KHDRBS1) turned out to be 1.17; in [7] it was 0.885; in [8] it was 1.17; in experiment [9], 2.49; in experiment [10] it was 1.19; in experiment [11], 1.02. The composite z-score turned out to be 0.039 in experiment [12]; 1.35 in [13]; 0.988 in [14]; 0.368 in the experiment with Lefty1; 0.495 in experiment [16]. Besides, the composite Z-score in experiment [1] was 0.302 (inactive). The z-score in [15] is 1.1; in experiment [17] it was -2.65 (inactive).
Consider `C=C(C(=O)CC[C@@H](OC(=O)c1cccnc1)c1ccccc1OCCO)C(C)C`, for which the composite z-score with Albumin (Bos taurus) is 0.116; in [2], 0.0909; in [3] it was -0.092; in experiment [4] it was 0.638; in experiment [5], 0.206; in experiment [6], 1.51. For the same compound, the composite z-score in the experiment on Sam68 (KHDRBS1) was 0.489; in experiment [7], 0.411; in [8] it was -0.67; in experiment [9], -0.242; in [10] it was 0.131; in experiment [11], -0.0995. Further, the composite z-score stood at 0.0673 in experiment [12]; 0.719 in experiment [13]; 0.647 in [14]; 1.23 in the experiment on Lefty1; 0.486 in experiment [16]. In addition, in experiment [1], the composite Z-score was 0.59 (inactive). The z-score in [15] was -0.102; in [17] it was -0.484 (inactive).
With `C=CCC(OC(C)=O)[C@@H]1[C@@H](N(Cc2cccc3ccccc23)C(=O)c2ccc(-c3ccccc3)cc2)c2cc(OCCCO)ccc2N1C(=O)c1ccc2ccccc2c1` (stereo not given in full), the composite z-score in the experiment with Albumin (Bos taurus) was 0.416; in [2], 0.116; in experiment [3], -0.0533; in [4], 0.16; in experiment [5], 0.735; in experiment [6], 0.169. Moreover, the composite z-score was 0.721 in the experiment on Sam68 (KHDRBS1); -0.0354 in [7]; -0.0377 in [8]; -0.165 in experiment [9]; 0.233 in experiment [10]; 0.299 in experiment [11]. Also, the composite z-score in experiment [12] was 0.66; in experiment [13], 0.906; in experiment [14] it was -0.0101; in the experiment on Lefty1 it was 0.389; in [16] it was 0.0002. Further, the composite Z-score in experiment [1] was -0.732 (inactive). For the same compound, the z-score is 0.0927 in experiment [15] and 0.797 (inactive) in experiment [17].
